The supplement of paper PMC13380429

Tested on: Vero E6 infected with SARS-CoV-2
Test: inhibition of SARS-CoV-2 cytopathic effect; higher = more antiviral protection, active = above 15
Conditions: 48 h

Measured: inhibition of SARS-CoV-2 cytopathic effect

CC(C)(N)C(=O)N[C@H](COCc1ccccc1)C(=O)N1CCC2(CC1)CN(S(C)(=O)=O)c1ccccc12 [ibutamoren]
inactive: 1 nM 1.85% | 8.33 nM 2.84% | 100 nM 0.93% | 833.33 nM 4.99% | 10000 nM 2.99%

CC[C@@H](CO)NC(=O)[C@@H]1C=C2c3cccc4[nH]cc(c34)C[C@H]2N(C)C1 [methylergometrine]
inactive: 1 nM -0.77% | 8.33 nM 0.44% | 100 nM -0.17% | 833.33 nM 0.13% | 10000 nM 0%

COc1ccccc1C1(O)CCN(CCCn2c3ccccc3c3ccccc32)CC1
inactive: 1 nM 0.73% | 8.33 nM 1.45% | 100 nM 2.5% | 833.33 nM 1.69%
active: 10000 nM 42.4%

COc1ccc(-c2nc3cc(C4=NNC(=O)CC4C)ccc3[nH]2)cc1 (stereo not given) [pimobendan]
inactive: 1 nM 2.75% | 8.33 nM -1.84% | 100 nM -1.74% | 833.33 nM -1.51% | 10000 nM -0.67%

Cc1cc(C(=O)O)sc1C(N)C(=O)O (stereo not given)
inactive: 1 nM 0.31% | 8.33 nM -0.48% | 100 nM -1.39% | 833.33 nM 1.06% | 10000 nM -0.02%

Cc1nc(Nc2n[nH]c3c2CN(C(=O)N[C@H](CN(C)C)c2ccccc2)C3(C)C)c2sccc2n1
inactive: 1 nM 3.94% | 8.33 nM -1.34% | 100 nM -3.76% | 833.33 nM -4.38% | 10000 nM -7.39%

CNc1cc2c(Nc3cccc(Br)c3)ncnc2cn1
inactive: 1 nM -1.96% | 8.33 nM -0.58% | 100 nM -1.36% | 833.33 nM -4.84% | 10000 nM -2.22%

O=C(O)[C@H]1CC[C@H](c2cc3cccnc3c(-c3cccc(F)c3)n2)CC1
inactive: 1 nM -3.3% | 8.33 nM -2.36% | 100 nM -0.1% | 833.33 nM 0.23% | 10000 nM 1.21%

Nc1nc2c(c(N3CCNCC3)n1)CCC1=C2[C@@H]2CCCC[C@@H]2O1
inactive: 1 nM 1.61% | 8.33 nM 0.48% | 100 nM 1.56% | 833.33 nM 2.05% | 10000 nM -2.01%

CCO[C@@H]1OC(=O)C[C@@H]1NC(=O)[C@@H]1CCCN1C(=O)[C@@H](NC(=O)c1ccc(N)c(Cl)c1)C(C)(C)C
inactive: 1 nM -2.56% | 8.33 nM -1.09% | 100 nM 0.58% | 833.33 nM 0.04% | 10000 nM -2.79%

CC[N+](CC)(CCCNC1=CC(=O)C(NCCC[N+](CC)(CC)Cc2ccccc2)=CC1=O)Cc1ccccc1 [benzoquinonium-dibromide]
inactive: 1 nM -1.79% | 8.33 nM 1.05% | 100 nM -2.22% | 833.33 nM 0.21% | 10000 nM -1.78%

CCCCCNC(=N)N/N=C/c1c[nH]c2ccc(OC)cc12 [tegaserod]
inactive: 1 nM -2.52% | 8.33 nM -0.54% | 100 nM -3.2% | 833.33 nM -3.82% | 10000 nM -1.44%

Nc1nc(OCC2CCCCC2)c2nc[nH]c2n1
inactive: 1 nM 1.06% | 8.33 nM 0.95% | 100 nM -3.55% | 833.33 nM 1.35% | 10000 nM -1.27%

CC(C)N[C@H]1CCn2c(=O)[nH]c3cccc(c32)[C@@H]1O [zilpaterol]
inactive: 1 nM 0.575% | 8.33 nM -0.6% | 100 nM -1.14% | 833.33 nM -1.59% | 10000 nM -2.51%

S=C(NCc1ccc2c(c1)OCO2)N1CCN(c2ncnc3c2oc2ccccc23)CC1 [amuvatinib]
inactive: 1 nM 3.11% | 8.33 nM -0.46% | 100 nM 1.46% | 833.33 nM 2.33% | 10000 nM -1.9%

Cc1cccc(/C=C/c2ccccc2)n1
inactive: 1 nM 3.85% | 8.33 nM -0.34% | 100 nM -0.78% | 833.33 nM -1.72% | 10000 nM -2.74%

O=c1cc(-c2ccc(O)cc2)oc2cc(O)cc(O)c12 [apigenin]
inactive: 1 nM -2.83% | 8.33 nM -3.34% | 100 nM -1.73% | 833.33 nM 0.85% | 10000 nM 6.4%

CC(C)N1Cc2cc(S(C)(=O)=O)ccc2N(CCN2CC=C(c3c[nH]c4cc(F)ccc34)CC2)S1(=O)=O
inactive: 1 nM -0.02% | 8.33 nM 5.05% | 100 nM 2.58% | 833.33 nM 1.15% | 10000 nM 4%

COc1ccc(-c2oc3cc(OC)ccc3c2C(=O)c2ccc(C#N)cc2)cc1
inactive: 1 nM -2.41% | 8.33 nM -2.08% | 100 nM -3.03% | 833.33 nM -3.9% | 10000 nM 1.7%
